Measurements: PubChem BioAssay

The compounds below were run on Sonic hedgehog protein (Shh) (assay: Sonic hedgehog microarray binding compounds – biochemical, small-molecule microarray, 635/667 nm fluorescence, primary screen (AID 1151;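 also: Shh protein binding to compounds spotted on small-molecule microarray slides; score combines spot fluorescence intensity with signal-to-noise across triplicate slides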)). Conditions: 635 nm fluorescence, higher = more signal.

Row | SMILES | composite z-score
1 | COc1ccc(C(O)C2C=CC3C(=O)N(Cc4ccccc4)C(=O)C3N2n2cnnc2)cc1OCc1ccccc1 (stereo not drawn) | -0.733
2 | COC(=O)[C@@]1(Cc2ccc(OC)cc2)[C@H]2c3cc(C(=O)N4CCCC4)n(Cc4ccc(C)c(F)c4F)c3C[C@H]2CN1C(=O)c1ccccc1 | -0.746
3 | CC(=O)NCCCC[C@@H]1NC(=O)[C@H]2C[C@@H](C(=O)NCCCCCCNC(=O)CS)[C@@H](c3ccc(O)cc3)N2C1=O | 1.22
4 | COCCOC(=O)N1C(=O)[C@@]2(c3cc(C#CC4(O)CCCCCC4)ccc31)[C@H](c1ccc(OCCO)cc1)N1[C@H](c3ccccc3)[C@H](c3ccccc3)OC(=O)[C@H]1[C@@H]2C(=O)N1CCN(c2ncccn2)CC1 | 1.17
5 | CCCCCN1CC=CC23O[C@@H]4/C=C\CCC(C)OC(=O)C4[C@H]2C(=O)N(C(C)CO)[C@@H]3C1=O (stereo partly drawn) | 1.09
6 | COc1ccc(C#Cc2ccc3c(c2)[C@]2(C(=O)N3)[C@H](C(=O)NC[C@H](O)c3ccccc3)[C@H]3C(=O)O[C@H](c4ccccc4)[C@H](c4ccccc4)N3[C@@H]2c2ccc(O)cc2)cc1 | 1.24
7 | COc1ccc(C#Cc2ccc3c(c2)[C@]2(C(=O)N3)[C@H](c3ccccc3OCCO)N3[C@H](c4ccccc4)[C@H](c4ccccc4)OC(=O)[C@H]3[C@@H]2C(=O)Nc2nc3ccccc3s2)cc1 | 1.52
8 | CN1C(=O)C2C=CC(C(O)c3ccco3)N(Nc3ccccc3)C2C1=O (stereo not drawn) | 0.59
